Data from PubChem BioAssay (NCI).
This is part of a sample that, as a whole, favours compounds with a hit. Of some 83,000 tested, about 20% had one in any assay.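 Each cell line was grown in a 96-well plate and treated with one concentration of compound for 48 hours. Values below 10 were considered active.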 Activity calls are given as the source filed them.

System: U251 CNS
Experiment: NCI-60 one-dose screen, 48 h (100 = growth as untreated, 0 = no growth, -100 = all killed)
Conditions: 10 µM unless noted

| Compound | growth |
| --- | --- |
| O=C(/C=C/c1ccc(Oc2ccc(Br)cc2)cc1)c1ccc(Br)cc1 | 95% (inactive) |
| CO[C@H](C(=O)[C@@H](O)[C@@H](C)O)[C@@H]1Cc2cc3cc(O[C@H]4C[C@@H](O[C@H]5C[C@@H](O)[C@H](O)C(C)O5)[C@H](O)C(C)(O)O4)cc(O)c3c(O)c2C(=O)[C@H]1O[C@H]1C[C@@H](O[C@H]2C[C@@H](O[C@H]3C[C@@H](OC)[C@H](O)C(C)O3)[C@@H](O)C(C)O2)[C@H](O)C(C)O1 (some centres not stated) | 6.61% (active) |
| FC(F)(F)Oc1cccc(-c2cnc3ccc(-c4ccncc4)nn23)c1 | 18.7% (inactive) |
| O=S(=O)(Nc1cc(Sc2cccc3cccnc23)c(O)c2ccccc12)c1ccccc1 | 6.77% (active) |
| Cc1ccc(-c2nc(SCc3nc4cc(Cl)c(Cl)cc4[nH]3)[nH]c(=O)c2C#N)cc1 | 98.7% (inactive) |
| CN(C)S(=O)(=O)Oc1ccc(-c2sc3cc(OS(=O)(=O)N(C)C)ccc3c2C(=O)c2ccc(OCCN3CCCCC3)cc2)cc1 | 18.6% (inactive) |
| COc1ccc(C2=NN(C(C)=O)C(c3cn(-c4ccccc4)nc3-c3ccc(Cl)cc3)C2)cc1 (configuration not stated) | -7.11% (active) |
| O=C(CSc1nnc(-c2cc(-c3ccccc3)nc3ccccc23)n1-c1ccccc1)Nc1ccc(C(=O)/C=C/c2ccc(Cl)cc2)cc1 | 93.9% (inactive) |
| CCOC(=O)C(=Cc1ccc(-c2ccccc2)cc1)C(=O)OCC | 21.3% (inactive) |
| Cc1ccc(S(=O)(=O)N2CCC(=O)c3ccccc32)cc1 | 49.4% (inactive) |
| COc1ccccc1N(C(C)=O)C1=C(Cl)C(=O)c2ccccc2C1=O | 8.36% (active) |
| C=C(C)[C@@H]1CC[C@]2(C(N)=O)CC[C@]3(C)[C@H](CC[C@@H]4[C@@]5(C)CC[C@H](OCCC#N)C(C)(C)[C@@H]5CC[C@]43C)[C@@H]12 | 87.7% (inactive) |
| CN(C)CCCC1(c2ccc(F)cc2)OCc2cc(-c3cc4ccccc4s3)ccc21 (configuration not stated) | -83% (active) |
| [2H]C([2H])([2H])Oc1ccc(F)cc1/C=C/C(=O)/C=C(/C=C/c1cc(F)ccc1OC([2H])([2H])[2H])OB(F)F | 43.3% (inactive) |
| COc1ccc(/C(C)=C(/c2ccc(OCCCN(C)C)cc2)c2ccc(OC(=O)c3ccccc3)cc2)cc1 | 68.2% (inactive) |
| Cc1ccc2c(=O)cc(C(=O)Nc3sc4c(c3C(=O)NCc3cccnc3)CCCC4)oc2c1C | 104% (inactive) |

| Compound | growth |
| --- | --- |
| CCCCCCCC/C=C\CCCCCCCCOc1ccc(CC(=O)NCC[N+]2(C)CCOCC2)cc1 | 15.4% (inactive) |
| O=C1/C(=C/c2ccc(F)cc2)CN(C(=O)C(Cl)Cl)C/C1=C\c1ccc(F)cc1 | -95.5% (active) |
| COc1ccc(Nc2ncccc2/C=C/C(=O)c2cc(OC)c(OC)c(OC)c2)cc1 | -95.8% (active) |
| O=C(Cc1cccc(OC(F)(F)F)c1)Nc1ccc(CCCCc2nnc(NC(=O)Cc3ccccn3)s2)nn1 | 82.3% (inactive) |
| C=C1C(=O)O[C@H]2[C@H]1CC/C(COC(=O)/C=C\C(=O)NCc1ccc(Cn3c(=O)sn(CCCl)c3=O)cc1)=C\CC[C@@]1(C)O[C@@H]21 | 88.9% (inactive) |
| CNC(=O)c1ccccc1Nc1nc(Nc2cc(OC)c(OC)c(OC)c2)ncc1Br | -9.93% (active) |
| Cc1ccc(C=C2C(=O)NC(=O)NC2=O)cc1 | 99% (inactive) |
| O=C(CN1CCCCCC1)Nc1nc2ccc(NCc3ccc(Cl)cc3)cc2s1 | 95.8% (inactive) |
| COc1ccc(C(=O)Cn2c(C(=O)c3ccc(Cl)cc3)nc3ccccc32)cc1 | 65.3% (inactive) |
| C#CCO[C@H]1CC(CC#C)(CC#C)C(=O)[C@@H]2[C@H]1[C@H]1C[C@@H]3[C@@]4(C)CCC[C@@](C)(C(=O)OC)[C@@H]4CC[C@@]23C=C1C(C)C | 96.3% (inactive) |
| Fc1ccc2[nH]cc(-c3nc(-c4c[nH]c5ccncc45)cs3)c2c1 | -81.8% (active) |
| O=C(CSc1nc(-c2ccccc2)cc(=O)[nH]1)Nc1nc(-c2ccccc2)cs1 | 99.9% (inactive) |
| O=C1/C(=C2\SC(=S)N(C3CC3)C2=O)SC(=S)N1C1CC1 | 99.6% (inactive) |
| COc1ccc(Cn2cc3c(c2-c2ccccc2)CCc2cnoc2-3)cc1 | 29.4% (inactive) |
| Cc1nn(-c2ccccc2)c(N)c1N=C1NC(=O)/C(=C/c2ccc(Br)cc2)S1 | 77.1% (inactive) |
| CN(C)c1ccc(/C=C(\C#N)c2cc3ccccc3[nH]2)cc1 | 17.4% (inactive) |
